From PubChem BioAssay (NCI)
About 83,000 compounds went through this panel and 20% of them were active in at least one assay; those are over-represented in the sample as a whole.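 Cell lines were cultured in 96-well plates, exposed to a single compound concentration, and assessed for percent growth 48 hours later.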 Activity calls are given as the source filed them. The calls were made as follows: active = growth percent below 10; inactive = the rest.

Experiments:
Assay in all cases: NCI-60 one-dose screen, 48 h (100 = growth as untreated, 0 = no growth, -100 = all killed)
Conditions in all cases: 10 µM unless noted
T-47D breast = test system: T-47D breast
MDA-MB-435 melanoma = test system: MDA-MB-435 melanoma
SW-620 colon = test system: SW-620 colon
MCF7 breast = test system: MCF7 breast
HCT-116 colon = test system: HCT-116 colon
HCC-2998 colon = test system: HCC-2998 colon
KM12 colon = test system: KM12 colon
BT-549 breast = test system: BT-549 breast

Measured: growth

COc1ccc(C(=O)n2nc(/C=C/c3ccc(O)c(OC)c3)cc2/C=C/c2ccc(O)c(OC)c2)cc1
inactive: HCC-2998 colon 16.4%
active: T-47D breast -4.93% | MDA-MB-435 melanoma -22.5% | SW-620 colon 4.16% | MCF7 breast -3.07% | HCT-116 colon -0.661% | KM12 colon 6.33%

COc1cc(C2C3=C(COC3=O)Nc3cc4c(cc32)OCO4)cc2c1OCO2 (configuration not stated)
active: HCT-116 colon 6.83% | HCC-2998 colon 8.39% | KM12 colon 1.28%
inactive: T-47D breast 51.9% | BT-549 breast 25.4% | SW-620 colon 17.1% | MCF7 breast 13.9%

Cc1cc(C(C)(C)C)ccc1S
inactive: T-47D breast 91.6% | BT-549 breast 105% | SW-620 colon 98.4% | MCF7 breast 86.4% | HCT-116 colon 103% | HCC-2998 colon 112% | KM12 colon 112%

Cc1ccc(CSC(=N)N)cc1C
inactive: T-47D breast 108% | BT-549 breast 98.1% | SW-620 colon 102% | MCF7 breast 101% | HCT-116 colon 105% | HCC-2998 colon 100% | KM12 colon 107%

Fc1ccccc1-c1nc(-c2nc3cc(Cl)c(Cl)cc3[nH]2)c2ccccn12
inactive: T-47D breast 31.5% | BT-549 breast 88.9% | SW-620 colon 80.2% | MCF7 breast 40.5% | HCT-116 colon 37.7% | HCC-2998 colon 96.2% | KM12 colon 80.5%

COc1ccc(C2C=C(c3ccc(Cl)cc3)N=C3SC=C(C)N32)c(Br)c1 (configuration not stated)
inactive: T-47D breast 39.3% | BT-549 breast 19.7% | SW-620 colon 24.2% | MCF7 breast 10.2% | HCT-116 colon 16%

O=[N+]([O-])c1ccc(C(c2ccccc2)c2ccccc2)cc1
inactive: T-47D breast 109% | MDA-MB-435 melanoma 99.5% | SW-620 colon 87.5% | MCF7 breast 84.9% | HCT-116 colon 70.4% | HCC-2998 colon 92% | KM12 colon 90.9%

CC1(c2ccc(Cl)cc2)OC(=O)CC(=O)O1
inactive: T-47D breast 95.3% | BT-549 breast 109% | SW-620 colon 105% | MCF7 breast 101% | HCT-116 colon 100% | HCC-2998 colon 102% | KM12 colon 110%

O=C(O)C1CCCCN1c1nc(Cl)nc(Cl)n1 (configuration not stated)
inactive: T-47D breast 99% | BT-549 breast 103% | SW-620 colon 101% | MCF7 breast 100% | HCT-116 colon 111% | HCC-2998 colon 101% | KM12 colon 111%

CCc1cnc(=S)n(-c2ccccc2)c1
inactive: T-47D breast 112% | BT-549 breast 107% | SW-620 colon 104% | MCF7 breast 108% | HCT-116 colon 93.5% | HCC-2998 colon 86.5% | KM12 colon 109%

O=C(CSc1nc2ccccc2[nH]1)c1ccc(N2CCOCC2)cc1
inactive: T-47D breast 94.1% | BT-549 breast 93% | SW-620 colon 94.5% | MCF7 breast 92.2% | HCT-116 colon 94.3% | HCC-2998 colon 98.3% | KM12 colon 104%

CC(=O)Nc1nc(N)nc(NC(C)=O)c1N=O
inactive: T-47D breast 110% | BT-549 breast 104% | SW-620 colon 101% | MCF7 breast 108% | HCT-116 colon 98.6% | HCC-2998 colon 84% | KM12 colon 111%

NC1=NC(SCc2ccccc2CCl)c2ncn(Cc3ccccc3CCl)c2N1 (configuration not stated)
inactive: T-47D breast 35.8% | BT-549 breast 56.4% | MCF7 breast 25.2% | HCC-2998 colon 79.4% | KM12 colon 48.5%
active: SW-620 colon 2.06% | HCT-116 colon 7.53%

O=C(O)/C=C/C(=O)c1ccc(Cl)cc1
inactive: T-47D breast 95.5% | BT-549 breast 98.1% | SW-620 colon 108% | MCF7 breast 102% | HCT-116 colon 108% | HCC-2998 colon 109% | KM12 colon 106%

Clc1cc2c(nn1)Nc1ccccc1S2
inactive: T-47D breast 85% | BT-549 breast 103% | SW-620 colon 103% | MCF7 breast 85.3% | HCT-116 colon 96.5% | HCC-2998 colon 114% | KM12 colon 102%

COc1cccc(CC(C)=C(c2ccc(OCCN3CCCCC3)cc2)c2ccc(OCCN3CCCCC3)cc2)c1
inactive: BT-549 breast 44.6%
active: T-47D breast -42.4% | MDA-MB-435 melanoma -96.6% | MCF7 breast -81.4% | HCT-116 colon -64.7% | HCC-2998 colon -68.8% | KM12 colon -30.9%

Cc1ccc(S(=O)(=O)NC(=O)n2cc(-c3ccncc3)c(-c3ccc(Cl)c(O)c3)n2)cc1
inactive: T-47D breast 108% | BT-549 breast 106% | SW-620 colon 131% | MCF7 breast 124% | HCT-116 colon 96% | KM12 colon 118%

CCCCOc1ccc(/C=C2/SC(N3CCOCC3)=NC2=O)cc1OCC
inactive: T-47D breast 80.6% | BT-549 breast 83% | SW-620 colon 96.9% | MCF7 breast 99.4% | HCT-116 colon 93.2% | HCC-2998 colon 109% | KM12 colon 98.7%

Cc1ccc2nc(-c3cc4c([nH]c5ccccc54)c(-c4ccc(F)c(F)c4)n3)[nH]c2c1
inactive: T-47D breast 77.8% | BT-549 breast 83.7% | SW-620 colon 101% | MCF7 breast 51.8% | HCT-116 colon 15.2% | HCC-2998 colon 88.6% | KM12 colon 72.4%

Cc1cc(N)n(S(=O)(=O)c2oc(-c3ccccc3)nc2C#N)n1
inactive: T-47D breast 71% | BT-549 breast 101% | SW-620 colon 48.9% | MCF7 breast 64% | HCT-116 colon 75% | HCC-2998 colon 114% | KM12 colon 101%

O=C(Oc1ccccc1[N+](=O)[O-])C1CCCN1C(=O)OCc1ccccc1 (configuration not stated)
inactive: T-47D breast 110% | BT-549 breast 89.6% | SW-620 colon 105% | MCF7 breast 95.6% | HCT-116 colon 87% | HCC-2998 colon 101% | KM12 colon 107%

COc1ccc(-n2c(-c3ccccc3)c(-c3ccccc3)c3c(SCC(=O)N/N=C/c4ccc(Cl)cc4)ncnc32)cc1
inactive: T-47D breast 79.9% | BT-549 breast 85.2% | SW-620 colon 99% | MCF7 breast 85% | HCT-116 colon 87.8% | HCC-2998 colon 93.2% | KM12 colon 89.1%

C=CCn1cc(-c2nc3ccccc3s2)c2cc(-c3ccc4c5c(cccc35)C(=O)N(CCN3CCNCC3)C4=O)ccc21
active: MCF7 breast -65.8%
inactive: T-47D breast 82.4% | BT-549 breast 91.3% | SW-620 colon 26.8% | HCT-116 colon 29.7% | HCC-2998 colon 87.5% | KM12 colon 98.5%

CC(O)CN1CCCCC1 (configuration not stated)
inactive: T-47D breast 137% | BT-549 breast 101% | SW-620 colon 102% | MCF7 breast 103% | HCT-116 colon 110% | HCC-2998 colon 115% | KM12 colon 106%

C/C=C(\C)C(C(=O)NC1CCCCC1)N(C(=O)C1CCc2cc(F)ccc2O1)c1ccc(Cl)cc1 (configuration not stated)
inactive: T-47D breast 95.2% | BT-549 breast 98.3% | SW-620 colon 103% | MCF7 breast 99.1% | HCT-116 colon 103% | HCC-2998 colon 94.9% | KM12 colon 111%

COc1cccc(CC(C)=C(c2ccc(OCCN(C)C)cc2)c2ccc(OCCN(C)C)cc2)c1
inactive: BT-549 breast 72.2%
active: T-47D breast -72.7% | SW-620 colon -61.6% | MCF7 breast -55.7% | HCT-116 colon -74.3% | HCC-2998 colon -15.3% | KM12 colon -1.23%

COc1ccc(N2CCN(Cc3cc(C(=O)/C=C/c4c[nH]c5ccccc45)ccc3O)CC2)cc1
inactive: T-47D breast 93.8% | BT-549 breast 107% | SW-620 colon 104% | MCF7 breast 97.4% | HCT-116 colon 110% | KM12 colon 110%

O=S(=O)(NCCNc1nccc(-c2c(-c3cccc(O)c3)nc3sccn23)n1)c1ccc(F)cc1
inactive: T-47D breast 85.3% | BT-549 breast 79.3% | SW-620 colon 103% | MCF7 breast 38.2% | HCT-116 colon 45.9% | KM12 colon 56.6%

Cc1cc(N/N=C/c2nc(-c3ccc(Br)cc3)oc2C)c2cc(Br)ccc2n1
inactive: T-47D breast 89.8% | HCT-116 colon 16.1% | HCC-2998 colon 94.7% | KM12 colon 60.2%
active: MDA-MB-435 melanoma -11.2% | SW-620 colon -46.5% | MCF7 breast -78.7%

O=S(=O)(NCCCNc1nccc(-n2ccc3cccnc32)n1)c1ccc(Br)cc1
inactive: T-47D breast 95.6% | MDA-MB-435 melanoma 107% | SW-620 colon 110% | MCF7 breast 110% | HCT-116 colon 105% | HCC-2998 colon 121% | KM12 colon 98.3%

C=C1CCC2C(C)(CO)C(O)CCC2(C)C1C/C=C1/C(=O)OCC1Oc1ccccc1C (configuration not stated)
inactive: T-47D breast 84.9% | MDA-MB-435 melanoma 59.3% | SW-620 colon 17.9% | MCF7 breast 29.5% | HCT-116 colon 71.4% | HCC-2998 colon 125% | KM12 colon 78.3%

CCN1CCN(CC(=O)N2c3cccc4cccc(c34)N(C(=O)CN3CCN(CC)CC3)C2c2cn(-c3ccccc3)nc2-c2cccc([N+](=O)[O-])c2)CC1
active: T-47D breast -70.7% | MDA-MB-435 melanoma -75.7% | SW-620 colon -43.6% | MCF7 breast -29% | HCT-116 colon -54.9% | HCC-2998 colon -49.1%
inactive: KM12 colon 23.4%

Clc1ccccc1-c1nc2ccccc2[nH]1
inactive: T-47D breast 89.3% | MDA-MB-435 melanoma 103% | SW-620 colon 94.6% | MCF7 breast 82.8% | HCT-116 colon 78.6% | HCC-2998 colon 70.9% | KM12 colon 97.5%

Cc1ccc(C(=O)NCCCNc2nccc(-n3ccc4cccnc43)n2)cc1
inactive: T-47D breast 90.6% | MDA-MB-435 melanoma 104% | SW-620 colon 109% | MCF7 breast 103% | HCT-116 colon 93.7% | HCC-2998 colon 109% | KM12 colon 103%

CCN(CC)CCC(CNc1c2ccc(Cl)cc2nc2ccc(OC)cc12)c1ccccc1 (configuration not stated)
active: T-47D breast -58.8% | MDA-MB-435 melanoma -80.4% | SW-620 colon -49.7% | MCF7 breast -38.6% | HCT-116 colon -36% | HCC-2998 colon -72% | KM12 colon -24.1%

O=C1CS/C(=N\Nc2cc(=O)[nH]c3ccccc23)N1c1ccccc1
inactive: T-47D breast 89.6% | MDA-MB-435 melanoma 82.9% | SW-620 colon 92.9% | MCF7 breast 92% | HCT-116 colon 89.7% | HCC-2998 colon 96% | KM12 colon 98.8%
